# In the library only some 12% were active in any assay of this set; here they are far more common.
# PI5P4K alpha inh: inhibitors of human PI5P4K alpha. P48426. PI5P4Kalpha enzyme, ADP-Glo luminescence, 60 min; hits give low values. max response, %. actives 1.2% (n = 330,000); active means max response of -50% or lower; inconclusive means between -30% and -50%; inactive means -30% or higher; further: value at the top dose of about 77 µM; on the % scale 0 is the no-effect control and ±100 the full control effect
# Target sequence (P48426 whole entry, looked up): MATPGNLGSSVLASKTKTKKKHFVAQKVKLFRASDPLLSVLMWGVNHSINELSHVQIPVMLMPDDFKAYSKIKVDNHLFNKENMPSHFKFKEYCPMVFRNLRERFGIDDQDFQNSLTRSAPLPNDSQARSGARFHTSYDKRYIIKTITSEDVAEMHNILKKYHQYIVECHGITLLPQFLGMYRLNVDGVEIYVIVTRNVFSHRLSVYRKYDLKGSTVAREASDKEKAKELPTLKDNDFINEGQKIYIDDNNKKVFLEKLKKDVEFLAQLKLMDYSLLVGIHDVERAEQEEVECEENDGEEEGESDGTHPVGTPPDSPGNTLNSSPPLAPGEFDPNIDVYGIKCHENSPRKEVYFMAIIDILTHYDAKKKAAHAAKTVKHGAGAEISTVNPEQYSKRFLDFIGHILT
#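 Single end-point luminescence (ADP-Glo) quantified ADP from PI5P4Kalpha turnover; ATP 5 microM final, 1 h at RT, 0.1% CHAPS and 0.28 mM EGTA in HEPES pH 7.4.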
# BAZ2B block: inhibitors of human BAZ2B bromodomain | Q9UIF8 | AlphaScreen BAZ2B-H3K14Ac peptide displacement | Potency, µM (doses to about 114 µM), for inactives: at the highest dose activity change, negative = inhibition, most hits filed as inhibitors | actives 4.4% (n = 360,000); further: potency means the concentration at half of the fitted maximal effect; on the % scale 0 is the no-effect control and ±100 the full control effect; nearly all actives have a fitted effect of over 60% in size
#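 AlphaScreen displacement: compounds (up to 110uM) incubated 30 min at room temperature with a preformed 50 nM BAZ2B/50 nM biotinylated H3K14Ac peptide complex in PBS pH 7.4 with Tween-20. Donor and acceptor beads at 10 ug/mL final added, 20 min light-protected before reading.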
# JMJD2A Tudor: blocks the human JMJD2A Tudor domain | O75164 | AlphaScreen JMJD2A-Tudor / H3K4me3 peptide binding | Potency, µM (highest dose often 114 µM), for inactives: top-dose activity change, negative = inhibition, actives largely listed as inhibitors | actives 4.4% (n = 390,000) | AID 504339; further: potency means the concentration at half of the fitted maximal effect; on the % scale 0 is the no-effect control and ±100 the full control effect; nearly all actives have a fitted effect of over 50% in size
# PLK1 PBD block: inhibitors of human PLK1 polo-box domain binding. P53350. Plk1 PBD binding of FITC phosphopeptide, fluorescence polarization. Potency, µM, inactives show max response, negative = inhibition, most hits filed as inhibitors. actives 2.8% (n = 360,000). AID 720504; further: potency means the concentration at half of the fitted maximal effect; series mostly up to about 57 µM; on the % scale 0 is the no-effect control and ±100 the full control effect; nearly all actives have a fitted effect of over 65% in size
# HP1b binding inh: blocks HP1-beta chromodomain binding to methylated histone tails | AlphaScreen HP1-beta / biotin-H3K9me3 peptide binding | Potency, µM (series often up to 114 µM), for the others: at the highest dose activity change, negative = inhibition, most hits filed as inhibitors | actives 0.56% (n = 390,000); further: potency means the concentration at half of the fitted maximal effect; nearly all actives have a fitted effect of over 70% in size
# Target sequence (P83916 whole entry, looked up): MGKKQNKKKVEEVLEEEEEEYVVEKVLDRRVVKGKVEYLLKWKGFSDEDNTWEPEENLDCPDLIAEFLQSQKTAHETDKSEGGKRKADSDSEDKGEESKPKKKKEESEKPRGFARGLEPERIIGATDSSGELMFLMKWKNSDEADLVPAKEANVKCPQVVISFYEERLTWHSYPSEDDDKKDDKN
#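 AlphaScreen: HP1-beta (50 nM) preformed 30 min with biotin-H3(1-18)K9me3 peptide (50 nM) in PBS pH 7.4, 0.01% Tween-20. Compound added for 30 min at RT, then streptavidin donor/nickel chelate acceptor beads (10 ug/mL) for 30 min.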
# G9a block: blocks human histone lysine methyltransferase G9a. G9a H3K9 monomethylation, AlphaScreen, 2 h. Potency, µM (doses to about 102 µM), without a hit: at the top dose activity, negative = inhibition, usual class: inhibitors. actives 8.8% (n = 350,000). AID 504332; further: potency means the concentration at half of the fitted maximal effect; on the % scale 0 is the no-effect control and ±100 the full control effect; nearly all actives have a fitted effect of over 75% in size
#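 Methyltransferase reactions run at room temperature for 2 h (20 nM enzyme, 500 nM biotin-H3K9 peptide, 20 uM SAM) after a 15 min compound preincubation; product detected by AlphaScreen beads and anti-H3K9me1 antibody.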
# * = called active by the depositor; ? = inconclusive; / = not tested or not shown; [ ] = dose if it differs, or a comment. Unless noted, the call rests on the fitted dose curve; in most records, active means well fitted curve in the direction sought with a large enough effect; inconclusive means small, poorly fitted or top-dose-only effect, or another doubt; inactive means no such curve, though single readings can be large; an effect the other way counts as inactive or inconclusive.
SMILES,PI5P4K alpha inh,BAZ2B block,JMJD2A Tudor,PLK1 PBD block,HP1b binding inh,G9a block
COc1ccccc1CCNC(=O)c1cccc(NC(=O)CC2SC(N3CCCCC3)=NC2=O)c1 (stereo not drawn),-8,/,-11%,4%,37%,/
Cc1[nH]c2ccccc2c1/C=N/NC(=O)CNC(=O)c1ccco1,1,-7%,-8%,-9%,12%,/
CCn1c(SCC(=O)O)nc2sc3c(c2c1=O)CCC3,?,56µM*,?,?,-2%,45µM*
Nc1nnc2c(n1)CCCC2,-6,50µM*,22µM*,-4%,21%,?
Cc1ccc(S(=O)(=O)NC(=NC(C)C)c2ccccc2)cc1,0,10%,-17%,-2%,28%,15%[0.501 µM]
CCOC(=O)c1nn(-c2ccccc2)c(=O)c2c(N)sc(C)c12,/,?,/,/,/,-38%[12.7 µM]
COc1ccc(C(O)CNc2ccc(C)cc2)cc1 (stereo not drawn),-1,?,-26%,3%,0%,0%[59 µM]
N#Cc1cccc(N=Cc2c(O)ccc3ccccc23)c1,4,-3%,35µM*,-11%,-25%,1.4µM*
CCN1CCN(CC(=O)N2CCCC(C(=O)c3ccc(Oc4ccccc4)cc3)C2)CC1 (stereo not drawn),1,50µM*,-25%,-6%,14%,35µM*
S=c1nc(C2CC2)[nH]c2ccccc12,?,-6%,?,24µM*,-10%,?
COc1cc2cncc(Cc3ccc(Cl)cc3)c2cc1OC,2,-25%,-17%,-1%,37%,-21%[2.33 µM]
O=c1c(C(c2ccc(F)cc2)c2c(O)nc3n(c2=O)CCCS3)c(O)nc2n1CCCS2,-11,-11%,-17%,?,44%,50µM*
COc1cccc(NC(=O)C2C3C=CC4(O3)C2C(=O)N(CCCN2CCC(C)CC2)C4C(=O)NC2CCCCC2)c1 (stereo not drawn),-5,-1%,-1%,-7%,47%,45µM*
NC(=O)c1nsc(C(=O)N(c2ccccc2)C(C(=O)NCc2ccc(F)cc2)c2ccc(O)cc2)c1N (stereo not drawn),5,1%,-16%,0%,7%,?
O=C(O)c1ccc(CSc2ncnc3c2cnn3Cc2ccccc2)cc1,1,-12%,-5%,0%,37%,/
CCn1c(CN2CCOCC2)nc2cc(NC(=O)c3cccc([N+](=O)[O-])c3)ccc21,/,-17%,-23%,/,24%,-19%[59 µM]
Cc1ccc2oc(=O)n(CCCOc3ccc(Cl)cc3)c2c1,/,200%,70%,/,121%,150%[59 µM]
CNCC(=O)NCC(=O)N[C@@H](Cc1ccccc1)C(=O)N[C@@H](CC(C)C)C(=O)O,/,/,/,/,/,9%[59 µM]
Cc1ccc(C2(C)NC(=O)N(CC(=O)NC3CCCCC3)C2=O)cc1 (stereo not drawn),3,-19%,-2%,2%,41%,13%[0.501 µM]
Cc1ccc2c(c1)Cc1c(nc(-c3ccc(F)cc3)nc1SCC(=O)N1CCCCC1)O2,/,-4%,-12%,/,35%,0%[59 µM]
Cc1cnc(NC(=O)C2COc3ccccc3O2)s1 (stereo not drawn),?,?,?,-6%,-2%,35µM*
Cc1ccc(S(=O)(=O)N2CCN(C(=O)COC(=O)c3ccc(O)cc3)CC2)c(C)c1,-5,3%,89µM*,0%,1%,22%[0.501 µM]
CCOc1ccccc1NC(=O)Cn1nc2c3cc(F)ccc3n(Cc3cccc(C)c3)cc-2c1=O,/,-6%,-4%,/,26%,?
O=C(N/N=C/c1ccccc1O)c1ccncc1,0,35µM*,50µM*,-7%,25%,33%[59 µM]
COc1ccc(N2CC(NC(=O)c3cc4ccccc4o3)CC2=O)cc1OC (stereo not drawn),/,-10%,-6%,/,37%,8%[59 µM]
SMILES,PI5P4K alpha inh,BAZ2B block,JMJD2A Tudor,PLK1 PBD block,HP1b binding inh,G9a block
CCOC(=O)CSC1=C(C#N)C(=O)NC2(CCCCC2)S1,-52*,13µM*,45µM*,?,71µM*,32µM*
Cc1ccc(-c2c(C)n3c4c(=O)n(C)c(=O)n(C)c4nc3n2CCO)cc1,/,-23%,-12%,/,24%,10%[59 µM]
CC(C)CC(OC(=O)c1ccco1)C(=O)NC1CCCC1 (stereo not drawn),3,-4%,-9%,-4%,14%,5%
O=c1cc(-c2ccc(O)c(O)c2)oc2ccc3ccccc3c12,-20,?,-24%,0%,-17%,56µM*
CCCOc1ccc(C2c3c(-c4ccccc4O)n[nH]c3C(=O)N2Cc2ccncc2)cc1OCC (stereo not drawn),/,-11%,-19%,/,53%,0%[59 µM]
NCCOc1ccccc1-c1ccccc1,1,5%,-10%,-4%,30%,14%[59 µM]
CC(C)c1ccc(N2C(=O)CC(Sc3nc4ccccc4o3)C2=O)cc1 (stereo not drawn),/,0%,-15%,-19%,57%,45µM*
COC(=O)/C(=N/Nc1ccccc1)N1CCCc2ccccc21,9,-37%,?,1%,1%,45µM*
COc1ccc(C(=O)Nc2ccc3c(c2)C(=O)c2ccccc2C3=O)cc1OC,-11,-12%,-21%,-11%,11%,-3%[59 µM]
CCOc1ccc(-c2csc(/C(C#N)=C\c3ccc(O)c([N+](=O)[O-])c3)n2)cc1,?,7.1µM*,22µM*,19µM*,35µM*,?
Cc1ccc2oc(C(=O)N(C)Cc3ccon3)c(C)c2c1,1,2%,0%,-11%,33%,89%
CC(O)CC(C(=O)NNc1ccccc1)C(=O)NNc1ccccc1 (stereo not drawn),-4,-15%,-17%,-8%,51%,3.2µM*
O=C(OCC(=O)N1CCCC1)c1ccccc1C(=O)c1ccccc1,-6,-2%,-22%,-6%,37%,-2%[12.7 µM]
Nc1ncnc2c1ncn2[C@@H]1O[C@H](CNCC(O)CO)[C@@H](O)[C@H]1O (stereo partly drawn),-5,/,-11%,-8%,31%,/
CN1/C(=C\C(=O)Nc2ccc(Cl)cc2)C(C)(C)c2ccccc21,4,-32%,-33%,-3%,19%,?
Cc1[nH]c2ccccc2c1/C=N/Nc1nc(Nc2ccccc2)nc(N2CCOCC2)n1,3,40µM*,?,-26%,-24%,/
C#CCOCCOCCOCCNc1nc(N2CCN(C(=O)CCCCCCCCCCNC(=O)Cn3cc(CCCCCN)nn3)CC2)nc(N2CCN(C(=O)CCCCCCCCCCNC(=O)[C@@H]([C@H](C)O)n3cc(C)nn3)CC2)n1,?,?,79µM*,-10%,?,23%[2.33 µM]
Cc1ccc(NC(=O)C2C(c3ccccc3)C2(Cl)Cl)c(C)c1 (stereo not drawn),-15,8%,?,21µM*,-6%,29%[59 µM]

# Screening results as filed in PubChem.
